Each structure is given as a SMILES string. Screen size: about 220,000 compounds; about 530 (0.24%) were called active. Shown is part of a subset that was picked to be rich in actives. Measured potencies and affinities stand elsewhere. Values without a mark were called inactive. No stated cut-off is given here; in the data, active means inhibition above about 13%; inconclusive means no clear call, values can overlap the other calls; inactive means below that.

Sequence of Bifunctional protein GlmU (Mycobacterium tuberculosis (strain ATCC 25618 / H37Rv)) (P9WMN3 whole entry, looked up): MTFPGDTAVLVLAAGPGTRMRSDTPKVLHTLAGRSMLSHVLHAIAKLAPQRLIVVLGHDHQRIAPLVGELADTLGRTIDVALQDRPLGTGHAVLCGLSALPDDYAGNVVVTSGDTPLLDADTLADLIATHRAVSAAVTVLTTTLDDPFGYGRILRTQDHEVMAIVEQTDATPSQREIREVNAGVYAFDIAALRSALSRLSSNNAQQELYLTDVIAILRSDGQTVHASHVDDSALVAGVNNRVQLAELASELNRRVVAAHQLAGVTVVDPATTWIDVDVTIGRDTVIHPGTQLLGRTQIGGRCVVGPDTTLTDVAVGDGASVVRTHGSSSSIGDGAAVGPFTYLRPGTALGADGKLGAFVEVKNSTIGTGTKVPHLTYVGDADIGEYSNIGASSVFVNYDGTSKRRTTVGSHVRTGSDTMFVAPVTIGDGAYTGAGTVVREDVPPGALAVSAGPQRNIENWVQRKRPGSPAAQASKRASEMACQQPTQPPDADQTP

The assay has as its target Bifunctional protein GlmU (Mycobacterium tuberculosis (strain ATCC 25618 / H37Rv)) (UniProt P9WMN3). The experiment in a line: inhibition of mycobacterial GlmU enzyme – biochemical, glucosamine-1-phosphate acetyltransferase (AID 1376).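 Further: 0% = complete reaction with vehicle and 100% = reaction without substrate.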 Conditions: M. tuberculosis GlmU acetyltransferase enzyme assay; hits give high values;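 tested at 30 µM in the primary screen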.
Usually inhibition stands for the relative decrease from the control value, in per cent. For the compound `O=C(OCC1O[C@@H](OC(=O)c2cc(O)c(O)c(O)c2)[C@@H](OC(=O)c2cc(O)c(O)c(O)c2)[C@@H](OC(=O)c2cc(O)c(O)c(O)c2)[C@@H]1OC(=O)c1cc(O)c(O)c(O)c1)c1cc(O)c(O)c(O)c1` (stereo not given in full), the inhibition was 7.78%. The figure for `Cc1ccc(NC(=O)CN2C(=O)S/C(=C/c3ccc(O)c([N+](=O)[O-])c3)C2=O)cc1C` is 14.8% (active); for `Nc1ccc2nc3c(=O)n(C4CCCCC4)c(=O)[nH]c3nc2c1` it is -0.52%; for `Cc1oc2c(C)c(O)ccc2c(=O)c1-c1cnn(-c2ccccc2)c1` it is -1.79%. The same measure for `Cc1cc(SCC(=O)N(C)CC(=O)Nc2ccc(F)cc2)nc2ccccc12`: 13.3% (active); for `Cc1ccc(/C=N/NC(=O)C(C)Oc2ccccc2[N+](=O)[O-])s1` (stereo not given): -0.21%; for `O=c1sc(Nc2ccccc2)nc2ccccc12`: 4.04%. The same measure for `Cc1ccc(S(=O)(=O)Nc2nccs2)cc1[N+](=O)[O-]`: -3.62%. For `O=C(CSc1nnc(-c2ccc(OC(F)F)cc2)o1)NCc1cccs1`, the inhibition is -1.34%. The figure for `N#Cc1nc(Cc2cccc3ccccc23)oc1N1CCC(C(N)=O)CC1` is 1.98%; for `O=C(O)c1ccccc1SCc1cn2cc(Br)ccc2n1` it is 0.7%; for `Cc1ccc(O)c(CCc2ccccc2)n1` it is -3.57%. The same measure for `Cc1[nH]n(C2=NCCS2)c(=O)c1N=Nc1cccc(C(F)(F)F)c1`: -0.55%. The same measure for `CCCc1ccc(C(=O)NNC(=O)c2ccc(Cl)cc2)cc1`: 17.1% (active); for `CCN(C(=O)c1cc2c(=O)[nH]c3ccc(C)cc3c2s1)c1cccc(C)c1`: 0.79%.

Regarding `COC(=O)c1cc(C#N)c(Oc2ccc(OC)cc2)nc1C`, the inhibition is 8.02%.

As to `Cc1c(NC(=O)c2ccc(S(=O)(=O)N(C)c3ccccc3)cc2)c(=O)n(-c2ccccc2)n1C`, the inhibition was -6.06%. As for `Cc1c(C(=O)O)sc2nc(CSc3nnc(-c4ccc(F)cc4)n3C)[nH]c(=O)c12`, the inhibition is -3.36%. The figure for `COc1ccc(Nc2nnc(SCc3cc([N+](=O)[O-])cc4c3OCOC4)s2)cc1` is -5.67%; for `C#CCn1c(-c2ccccc2)ccc(C#N)c1=O` it is 1.35%; for `COc1ccc(NCC(=O)Nc2ccc(C#N)cc2)cc1Cl` it is 1.17%.

As for `Cc1cc(Cl)c(OCCN2C(=O)NC(C)(C)C2=O)c(Br)c1`, the inhibition is -1.37%. The figure for `COc1ccccc1N1C(=N)S/C(=C\c2ccc(-c3ccccc3C(=O)O)o2)C1=O` is 8.5%; for `CCOC(=O)c1cnc(-n2nc(C)cc2C)nc1Oc1ccccc1F` it is -3.61%; for `COc1ccc(C(CNC(=O)c2ccc(S(=O)(=O)N(C)C)cc2)N2CCCCC2)cc1` (stereo not given) it is 0.14%. The figure for `COC(=O)/C(C(C)=O)=C(/C=C/C=C/N(C)C)N(C)C` is 6.24%; for `Cc1ccc2c(c1)C(c1ccccc1)C(=O)O2` (stereo not given) it is 2.36%. The figure for `CC(C)C1Nc2ccc(C(=O)O)cc2C2C=CCC21` (stereo not given) is 5.77%; for `CN(C)/C=C(\C#N)C(=O)Nc1ccc(O)cc1F` it is -2.68%.

With `CN(C(=O)COc1ccccc1C(=O)NCCc1ccccc1)c1ccccc1`, the inhibition is 1.19%. The same measure for `CSc1nc(Cl)cc(N2CCOCC2)n1`: 3.3%; for `Cn1cc(/C=N/NC(=O)c2cc3cc(Br)ccc3o2)c2ccccc21`: -2.19%. As for `Cc1cc(C)c2c(=O)n(CC(=O)Nc3cccc(Cl)c3C)sc2n1`, the inhibition was 3.9%.

For the compound `O=C(O)c1cc(-c2ccc(/C=C3\NC(=O)N(c4ccc(Cl)cc4)C3=O)o2)ccc1Cl`, the inhibition was 27% (active). `Cc1cccc(NC(=S)NCc2cccn2C)c1`: the inhibition is 4.86%. The same measure for `Nc1ccc(Cc2ccc(N)c(C(=O)O)c2)cc1C(=O)O`: 7.1%; for `O=C(CSc1nc2ccccc2[nH]1)Nc1ccc(F)cc1`: -1.92%; for `CCOC(=O)COc1cnc2ccccc2n1`: 1.75%.

In the case of `CC(C)C(NC(=O)C1CCC(C(C)(C)C)CC1)C(=O)NCc1cccnc1` (stereo not given), the inhibition was 5%. The figure for `COc1ccc(C(=O)N2CCCC(c3nc(-c4cccs4)no3)C2)cc1` (stereo not given) is -2.88%. The same measure for `Cc1c(Cl)c([N+](=O)[O-])nn1CCCC(=O)Nc1cccc(Cl)c1Cl`: -3.35%; for `O=C(O)c1ccc2c(c1)C(=O)/C(=C/c1ccccc1)C2=O`: 18.9%; for `CN1CCc2nc(SCc3ccccc3Br)c(C#N)cc2C1`: -4.18%. The same measure for `Oc1ccc(/C=N/NC(=S)Nc2cccnc2)c(O)c1`: 3.56%; for `COc1ccc(CSc2nnc(NC(C)=O)s2)cc1[N+](=O)[O-]`: -1.4%; for `CN(C)S(=O)(=O)c1ccc(=S)[nH]c1`: 1.27%. For `O=C1CCCC(O)=C1N=Nc1ccc(C(=O)O)cc1`, the inhibition is 13.3% (active).

For `O=CC(Br)P(=O)(N1CCOCC1)N1CCOCC1` (stereo not given), the inhibition was 13.9% (active). The same measure for `CNCc1nc2ccccc2[nH]1`: 2.1%.

As to `CS(=O)(=O)c1nsc2nc(=O)c(/C=C3\C=Nc4ccccc43)c(N)n12`, the inhibition was 9.05%. The same measure for `COCc1cc(C)nc(SCC(=O)Nc2cccc(C)c2C)c1C#N`: 3.01%; for `CC(=O)Nc1ccc2nc(NS(=O)(=O)c3ccc(C)cc3)sc2c1`: 3.98%; for `Cc1sc2nc(C3CC3)nc(SCC(=O)N3CC(=O)Nc4ccccc43)c2c1C`: 2.43%.

Turning to `O=C(CSC1CN(C(c2ccccc2)c2ccccc2)C1)N/N=C/c1ccccc1`, the inhibition was 1.05%. The same measure for `O=C1/C(=C/c2cccc(Br)c2)SC(=S)N1/N=C/c1cc([N+](=O)[O-])ccc1O`: -5.24%; for `O=C(c1ccccc1)c1ccccc1C(=O)N1CCCC1`: 13.3% (active).

With `COc1ccccc1Nc1nc(N)nc(CN2CCOCC2)n1`, the inhibition was -4.21%. Regarding `COc1cc(OC)cc(C(=O)O/N=C(\N)c2ccccn2)c1`, the inhibition is -3.71%. The same measure for `CCOC(=O)CN1C(=O)S/C(=C/c2ccc(O)c([N+](=O)[O-])c2)C1=O`: 6.11%; for `COc1cc(/C=C2\CC/C(=C\c3cc(OC)c(OC)c(OC)c3)C2=O)cc(OC)c1OC`: -2%; for `Cc1nn(Cc2ccccc2)c(=O)n1N(C)c1ncc(C(F)(F)F)cc1Cl`: -3.42%. The figure for `CC(=O)c1ccc(N2CCN(C(=O)/C=C/c3ccc4ccccc4n3)CC2)cc1` is 0.1%.

`O=C(NCCc1ccccn1)c1cccc(S(=O)(=O)N2CCc3ccccc32)c1`: the inhibition is 2.85%.

For `COc1cc2c(cc1NS(=O)(=O)N1CCCCC1)oc1ccccc12`, the inhibition was 14.6% (active). The same measure for `COc1cccc2c(=O)n(CC(=O)N3CCc4ccccc43)ccc12`: 1.33%; for `COC(=O)c1ccc(OCCOc2ccccc2)cc1`: 14.7% (active). The same measure for `COc1ccc(NC(=O)C2=C(C)Nc3nc(CCCO)nn3C2c2ccc(OC)c(OC)c2)cc1` (stereo not given): 6.23%; for `O=C(c1ccc2c(c1)OCCO2)N1CCN(c2ccc([N+](=O)[O-])cc2)CC1`: -4.31%. The same measure for `CCOC(=O)c1[nH]c2ccccc2c1NC(=O)c1ccc2c(c1)OCO2`: -1.52%; for `Cc1ccc(C(=O)/C=C\Nc2ccc(C)c(C)c2)cc1`: -4.99%; for `Cc1coc(NC(=O)CSc2nc(-c3ccncc3)cc(C(F)(F)F)c2C#N)n1`: -2.15%. In the case of `COc1ccc(C(=O)O)c(O)c1`, the inhibition is 1.05%. The figure for `COc1ccc(NC(=O)CNc2cccc(C#N)c2)cc1Cl` is 0.65%; for `O=C(/C=C/NNC(=O)c1ccc(Br)cc1)c1ccccc1` it is -0.31%; for `COc1ccc(-c2nnc3ccc(SCC(=O)NCc4ccco4)nn23)cc1` it is -0.33%.

As to `Cc1cc(/C=N/Nc2ccc([N+](=O)[O-])cn2)c(C)n1-c1ccccc1`, the inhibition is -0.82%. The figure for `Fc1ccc(N2CCN(c3ncnc4nc[nH]c34)CC2)cc1` is 4.66%; for `CC1=CC(C)(C)N2C(=O)C3(C(C#N)=C(N)OC4=C3C(=O)CCC4)c3c(C)c(C)cc1c32` (stereo not given) it is 0.73%; for `O=C(CNc1cccc(C(F)(F)F)c1)N/N=C/c1ccccc1C(=O)O` it is 13.4% (active). `CCCCOc1nc2ccccc2nc1C(C#N)S(=O)(=O)c1ccccc1` (stereo not given): the inhibition was 3.84%. The figure for `O=C(CSc1nnc(-c2ccncc2)o1)NC1C2CC3CC(C2)CC1C3` (stereo not given) is 1.35%; for `COc1ccc2cc3cc(C(=O)NCCN4CCc5ccccc5C4)sc3nc2c1` it is 4.04%. The figure for `Cc1ccc(/C=N/Nc2ccc(C(=O)O)cc2)o1` is 0.55%; for `Cc1ccccc1/C=N/NC(=O)Cc1ccc(Cl)cc1` it is 0.8%.

For the compound `O=C1NC(=O)N(c2ccccc2)C(=O)/C1=C\c1ccc([N+](=O)[O-])o1`, the inhibition is 16.7%. The figure for `Cc1c(-c2ccco2)[n+](=O)c2c(n1[O-])CCC2` is 14.9% (active); for `O=C(CN(CC1CCCO1)S(=O)(=O)c1ccc(S(=O)(=O)NCC2CCCO2)cc1)Nc1ccccc1` (stereo not given) it is 5.97%.

Take `Nc1ccc(Nc2ccccc2)c(S(=O)(=O)O)c1`: the inhibition was 36.2% (active).

Turning to `COc1ccc(C(=O)N2CCOCC2)cc1Br`, the inhibition was -2.45%. The figure for `Cc1[nH]n(-c2ccccc2)c(=O)c1CCO` is -5.63%. The same measure for `Cn1cccc1/C=C1\SC(=S)N(NC(=O)c2ccccc2O)C1=O`: 0.05%.

In the case of `Cc1cc(C)n2nc(SCCC(=O)NCCc3ccccc3)nc2n1`, the inhibition is -3.62%. The same measure for `Cc1c(C(=O)OCCOc2ccccc2)[nH]c2c1C(=O)CCC2`: 2.56%; for `O=C(CSc1nnnn1-c1ccc(O)cc1)c1cc2ccccc2o1`: -1.55%. The same measure for `C/C(C/C(C)=C1/SC(=S)NC1=O)=C1\SC(=S)NC1=O`: 49% (active); for `CC1=C(C(=O)Nc2ccccc2)C(c2cccs2)n2nnnc2N1` (stereo not given): -3.97%. The same measure for `COc1ccc(OCCC(=O)OCc2c(C)noc2C)cc1`: 3.9%. As to `COc1ccc(C)cc1S(=O)(=O)Nc1ccc2c(c1)OCO2`, the inhibition was 3.25%. The same measure for `Clc1ccc(Cn2cnc3ccccc32)cc1`: -0.58%. As for `Cc1nc2c(=O)n(-c3ccc(F)c(Cl)c3)nc(C)c2s1`, the inhibition is -1.25%.

(Values after PubChem BioAssay AID1376 (SRMLSC, 2008).)
